# Values joined by “and” are separate entries in the source; they are usually repeats but may differ in a detail not shown here. Equal values may be shown once. The campaign covered roughly 5,500 compounds. About 2,000 (36%) were called active. About 18% were inconclusive and are not listed. The list shows a part of the results. Unmarked numbers belong to inactive results. Rule as the data show it: active = normalized growth mostly below about 0.91 (no sharp cut-off); inconclusive = no clear call, values can overlap the other calls; inactive = mostly above about 0.92.
# Test: chemical genetic growth profiling, strain panel (AID 1159580);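 also: tested at 20 µM; growth read once vehicle control cultures reached saturation at 30 °C; 1 = growth at the plate median or of vehicle wells; lower values mean less growth of the strain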
# Details: growth OD
# [1] = S. cerevisiae deletion strains, locus YAL040C, strain CLN3, hits give low values
# [2] = S. cerevisiae deletion strains, locus YDR363W, strain ESC2, hits give low values
# [3] = S. cerevisiae deletion strains, locus YER002W, strain NOP16, hits give low values
# [4] = S. cerevisiae deletion strains, locus YGR078C, strain PAC10, hits give low values
# [5] = S. cerevisiae deletion strains, locus YMR263W, strain SAP30, hits give low values
# [6] = S. cerevisiae deletion strains, locus YMR307W, strain GAS1, hits give low values
# [7] = S. cerevisiae deletion strains, locus YNL128W, strain TEP1, hits give low values
# [8] = S. cerevisiae deletion strains, locus YNL153C, strain GIM3, hits give low values
# [9] = S. cerevisiae deletion strains, locus YNL175C, strain NOP13, hits give low values
# [10] = S. cerevisiae deletion strains, locus YNL197C, strain WHI3, hits give low values
# [11] = S. cerevisiae deletion strains, locus YNL224C, strain SQS1, hits give low values
# [12] = S. cerevisiae deletion strains, locus YNL322C, strain KRE1, hits give low values
# [13] = S. cerevisiae deletion strains, locus YOR083W, strain WHI5 (second series), hits give low values
# [14] = S. cerevisiae deletion strains, locus YPL055C, strain LGE1, hits give low values
# [15] = S. cerevisiae deletion strains, locus YPL241C, strain CIN2, hits give low values
# [16] = S. cerevisiae deletion strains, locus YDR150W, strain NUM1, hits give low values
smiles,measurement,setting,value
CC(=O)O[C@]1(C(C)=O)CC[C@H]2[C@@H]3C=C(Cl)C4=CC(=O)[C@@H]5C[C@@H]5[C@]4(C)[C@H]3CC[C@@]21C,normalized growth,[1],0.994
same,normalized growth,[2],0.976
same,normalized growth,[3],1.02
same,normalized growth,[4],0.985
same,normalized growth,[5],0.993
same,normalized growth,[6],0.975
same,normalized growth,[7],0.993
same,normalized growth,[8],1.05
same,normalized growth,[9],1.03
same,normalized growth,[10],0.966
same,normalized growth,[11],0.975
same,normalized growth,[12],0.988
same,normalized growth,[13],0.979
same,normalized growth,[14],1
same,normalized growth,[15],1
Nc1nc2c(ncn2COC(CO)CO)c(=O)[nH]1,normalized growth,[1],1.05
same,normalized growth,"S. cerevisiae deletion strains, locus YCL061C, strain MRC1 (second series), hits give low values",1.01
same,normalized growth,[16],1.01
same,normalized growth,[2],1.03
same,normalized growth,[3],1.01
same,normalized growth,[4],0.999
same,normalized growth,[5],1.01
same,normalized growth,[6],0.99
same,normalized growth,[7],0.992
same,normalized growth,[9],1.01
same,normalized growth,[10],1.01
same,normalized growth,[11],0.997
same,normalized growth,[13],1.03
same,normalized growth,[15],1.01
COc1ccc(-c2cc(=O)c3c(O)cc(O)cc3o2)cc1O,normalized growth,"S. cerevisiae deletion strains, locus YAL013W, strain DEP1, hits give low values",1
same,normalized growth,"S. cerevisiae deletion strains, locus YBR021W, strain FUR4, hits give low values",0.985
same,normalized growth,"S. cerevisiae deletion strains, locus YBR229C, strain ROT2, hits give low values",0.987
same,normalized growth,"S. cerevisiae deletion strains, locus YCL029C, strain bik1, hits give low values",0.997
same,normalized growth,"S. cerevisiae deletion strains, locus YDL035C, strain GPR1, hits give low values",0.983
same,normalized growth,"S. cerevisiae deletion strains, locus YDL074C, strain BRE1, hits give low values",0.969
same,normalized growth,"S. cerevisiae deletion strains, locus YDL101C, strain DUN1, hits give low values",0.998
same,normalized growth,"S. cerevisiae deletion strains, locus YDL134C, strain PPH21, hits give low values",0.993
same,normalized growth,"S. cerevisiae deletion strains, locus YDL185W, strain tfp1, hits give low values",1.01
same,normalized growth,"S. cerevisiae deletion strains, locus YDL192W, strain arf1, hits give low values",0.999
same,normalized growth,"S. cerevisiae deletion strains, locus YDR101C, strain arx1, hits give low values",0.98
same,normalized growth,[16],1
same,normalized growth,"S. cerevisiae deletion strains, locus YDR162C, strain NBP2, hits give low values",0.961
same,normalized growth,"S. cerevisiae deletion strains, locus YDR318W, strain mcm21, hits give low values",0.995
same,normalized growth,"S. cerevisiae deletion strains, locus YDR388W, hits give low values",0.993
same,normalized growth,"S. cerevisiae deletion strains, locus YDR502C, strain sam2, hits give low values",0.975
same,normalized growth,"S. cerevisiae deletion strains, locus YEL061C, strain CIN8, hits give low values",0.994
same,normalized growth,"S. cerevisiae deletion strains, locus YER110C, hits give low values",1
same,normalized growth,"S. cerevisiae deletion strains, locus YER155C, strain BEM2, hits give low values",1
same,normalized growth,"S. cerevisiae deletion strains, locus YER167W, strain BCK2, hits give low values",0.997
same,normalized growth,"S. cerevisiae deletion strains, locus YGL078C, strain dbp3, hits give low values",0.989
same,normalized growth,"S. cerevisiae deletion strains, locus YGL086W, strain mad1, hits give low values",0.981
same,normalized growth,"S. cerevisiae deletion strains, locus YGL248W, strain PDE1, hits give low values",0.997
same,normalized growth,[4],0.952
same,normalized growth,"S. cerevisiae deletion strains, locus YGR135W, strain pre9, hits give low values",0.962
same,normalized growth,"S. cerevisiae deletion strains, locus YGR229C, strain SMI1, hits give low values",0.937
same,normalized growth,"S. cerevisiae deletion strains, locus YGR252W, strain gcn5, hits give low values",0.96
same,normalized growth,"S. cerevisiae deletion strains, locus YHR030C, strain SLT2, hits give low values",0.997 and 1.02
same,normalized growth,"S. cerevisiae deletion strains, locus YHR079C, strain IRE1 (second series), hits give low values",0.983
same,normalized growth,"S. cerevisiae deletion strains, locus YHR079C, strain IRE1, hits give low values",1.01
same,normalized growth,"S. cerevisiae deletion strains, locus YHR094C, strain hxt1, hits give low values",1
same,normalized growth,"S. cerevisiae deletion strains, locus YHR129C, strain ARP1, hits give low values",0.989
same,normalized growth,"S. cerevisiae deletion strains, locus YHR200W, strain rpn10, hits give low values",0.99
same,normalized growth,"S. cerevisiae deletion strains, locus YIL066C, strain RNR3, hits give low values",0.987
same,normalized growth,"S. cerevisiae deletion strains, locus YIL073C, strain SPO22, hits give low values",1.02
same,normalized growth,"S. cerevisiae deletion strains, locus YIL125W, strain kgd1, hits give low values",0.995
same,normalized growth,"S. cerevisiae deletion strains, locus YIR030C, strain dcg1, hits give low values",0.991
same,normalized growth,"S. cerevisiae deletion strains, locus YJL095W, strain BCK1, hits give low values",0.944 and 0.996
same,normalized growth,"S. cerevisiae deletion strains, locus YJL134W, strain LCB3, hits give low values",0.998
same,normalized growth,"S. cerevisiae deletion strains, locus YJL168C, strain set2, hits give low values",0.998
same,normalized growth,"S. cerevisiae deletion strains, locus YJL187C, strain SWE1 (second series), hits give low values",0.967
same,normalized growth,"S. cerevisiae deletion strains, locus YJR043C, strain POL32, hits give low values",0.998
same,normalized growth,"S. cerevisiae deletion strains, locus YJR066W, strain TOR1, hits give low values",0.986
same,normalized growth,"S. cerevisiae deletion strains, locus YJR075W, strain HOC1, hits give low values",1.04
same,normalized growth,"S. cerevisiae deletion strains, locus YKL009W, strain mrt4, hits give low values",0.89
same,normalized growth,"S. cerevisiae deletion strains, locus YKL068W, hits give low values",0.968
same,normalized growth,"S. cerevisiae deletion strains, locus YKL085W, strain MDH1 (second series), hits give low values",0.913 (active)
same,normalized growth,"S. cerevisiae deletion strains, locus YKL085W, strain MDH1, hits give low values",0.913 (active)
same,normalized growth,"S. cerevisiae deletion strains, locus YKL190W, strain CNB1, hits give low values",0.993
same,normalized growth,"S. cerevisiae deletion strains, locus YKR001C, strain vps1, hits give low values",1
same,normalized growth,"S. cerevisiae deletion strains, locus YLR039C, strain RIC1, hits give low values",0.928
same,normalized growth,"S. cerevisiae deletion strains, locus YLR058C, strain SHM2, hits give low values",0.989
same,normalized growth,"S. cerevisiae deletion strains, locus YLR102C, strain apc9, hits give low values",0.995
same,normalized growth,"S. cerevisiae deletion strains, locus YLR113W, strain HOG1, hits give low values",0.888
same,normalized growth,"S. cerevisiae deletion strains, locus YLR262C, strain YPT6, hits give low values",0.921
same,normalized growth,"S. cerevisiae deletion strains, locus YLR268W, strain sec22, hits give low values",0.944
same,normalized growth,"S. cerevisiae deletion strains, locus YLR330W, strain CHS5, hits give low values",0.999
same,normalized growth,"S. cerevisiae deletion strains, locus YLR342W, strain FKS1 (second series), hits give low values",1.02
same,normalized growth,"S. cerevisiae deletion strains, locus YLR371W, strain rom2, hits give low values",0.99
same,normalized growth,"S. cerevisiae deletion strains, locus YLR418C, strain cdc73, hits give low values",0.925
same,normalized growth,"S. cerevisiae deletion strains, locus YML016C, strain PPZ1, hits give low values",0.991
same,normalized growth,"S. cerevisiae deletion strains, locus YML032C, strain rad52, hits give low values",1.01
same,normalized growth,"S. cerevisiae deletion strains, locus YML124C, strain tub3, hits give low values",0.988
same,normalized growth,"S. cerevisiae deletion strains, locus YMR078C, strain ctf18, hits give low values",1
same,normalized growth,"S. cerevisiae deletion strains, locus YMR223W, strain ubp8, hits give low values",0.993
same,normalized growth,[5],0.982
same,normalized growth,[6],1.08
same,normalized growth,"S. cerevisiae deletion strains, locus YNL067W, strain RPL9B, hits give low values",0.983
same,normalized growth,[7],0.988
same,normalized growth,[8],0.958
same,normalized growth,"S. cerevisiae deletion strains, locus YNL183C, strain NPR1, hits give low values",0.921
same,normalized growth,"S. cerevisiae deletion strains, locus YNL233W, strain BNI4, hits give low values",0.947
same,normalized growth,"S. cerevisiae deletion strains, locus YNL250W, strain rad50, hits give low values",1
same,normalized growth,"S. cerevisiae deletion strains, locus YNL271C, strain bni1, hits give low values",1
same,normalized growth,"S. cerevisiae deletion strains, locus YNL298W, strain CLA4, hits give low values",1.03
same,normalized growth,"S. cerevisiae deletion strains, locus YNL307C, strain MCK1, hits give low values",1
same,normalized growth,[12],0.996
same,normalized growth,"S. cerevisiae deletion strains, locus YNR052C, strain pop2, hits give low values",0.994
same,normalized growth,"S. cerevisiae deletion strains, locus YOL006C, strain TOP1, hits give low values",0.973
same,normalized growth,"S. cerevisiae deletion strains, locus YOL012C, strain htz1",0.983
same,normalized growth,"S. cerevisiae deletion strains, locus YOL147C, strain pex11, hits give low values",0.992
same,normalized growth,"S. cerevisiae deletion strains, locus YOR061W, strain CKA2, hits give low values",1
same,normalized growth,"S. cerevisiae deletion strains, locus YOR069W, strain VPS5, hits give low values",0.998
same,normalized growth,"S. cerevisiae deletion strains, locus YOR136W, strain idh2, hits give low values",0.993
same,normalized growth,"S. cerevisiae deletion strains, locus YOR144C, strain elg1, hits give low values",0.997
same,normalized growth,"S. cerevisiae deletion strains, locus YOR184W, strain ser1, hits give low values",0.982
same,normalized growth,"S. cerevisiae deletion strains, locus YOR231W, strain MKK1, hits give low values",1.01
same,normalized growth,"S. cerevisiae deletion strains, locus YOR316C, strain cot1, hits give low values",0.989
same,normalized growth,[14],0.97
same,normalized growth,[15],1
same,normalized growth,"S. cerevisiae deletion strains, locus YPL256C, strain CLN2, hits give low values",0.993
same,normalized growth,"S. cerevisiae deletion strains, locus YPR119W, strain clb2, hits give low values",0.993
same,normalized growth,"S. cerevisiae deletion strains, locus YPR141C, strain kar3, hits give low values",1.01
same,normalized growth,"S. cerevisiae deletion strains, locus YPR163C, strain tif3, hits give low values",1.01
same,normalized growth,"S. cerevisiae deletion strains, locus YPR167C, strain met16, hits give low values",0.991
same,normalized growth,"S. cerevisiae deletion strains, strain wtn01, hits give low values",0.977
same,normalized growth,"S. cerevisiae strains, strain wild type, hits give low values",0.99

# From PubChem BioAssay AID1159580 (chemical genetic matrix, 2015)
